CYP2C9 activ – CYP2C9 (human) activation | P11712 | recombinant CYP2C9, luciferin-H conversion, luminescence; hits give high values; factor 1 = untreated enzyme, 0 = blocked | activation factor at 5 µM | hit rate 1.4% among 96,000 | AID 1024;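 active = activation factor of 2 or more for CYP2C9 at a 5 µM dose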;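 also: 0 = sulfaphenazole-blocked wells and 1 = vehicle-only wells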
CYP2C19 inh – blocks human cytochrome P450 2C19. P33261. CYP2C19 Supersomes, luciferin-H EGE luminescence, 30 min. inhibition, % at 5 µM. hit rate 21% among 96,000;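 active = CYP2C19 inhibition above a set limit at 5 µM in the primary screen, cut at about 50% in these data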;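 also: plate controls were negative control wells for no effect and 2.5 mM tranylcypromine positive control for full effect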
Target sequence (P33261 whole entry, looked up): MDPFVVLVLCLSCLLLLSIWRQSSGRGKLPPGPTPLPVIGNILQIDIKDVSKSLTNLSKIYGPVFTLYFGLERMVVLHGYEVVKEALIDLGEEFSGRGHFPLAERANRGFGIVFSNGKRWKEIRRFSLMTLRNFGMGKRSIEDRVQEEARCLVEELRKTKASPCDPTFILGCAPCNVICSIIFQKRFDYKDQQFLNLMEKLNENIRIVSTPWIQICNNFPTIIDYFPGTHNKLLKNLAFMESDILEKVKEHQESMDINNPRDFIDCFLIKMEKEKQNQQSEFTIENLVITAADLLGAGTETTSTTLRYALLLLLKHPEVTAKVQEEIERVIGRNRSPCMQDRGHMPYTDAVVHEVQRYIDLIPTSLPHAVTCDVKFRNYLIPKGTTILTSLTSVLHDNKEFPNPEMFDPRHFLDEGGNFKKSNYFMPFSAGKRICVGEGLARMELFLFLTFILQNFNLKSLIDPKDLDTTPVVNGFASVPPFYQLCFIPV
PTK2B oligo ant – blocks oligomerization of human Pyk2 in cells; Q293 cells, Pyk2 FERM NanoBiT luminescence; hits give low values; hit rate 0.83% among 99,000; AID 1347419; z-score (the deposit names both 25 µM and 10 µM);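 active = Z-score of -3 or lower, scaled per plate to the spread of control and sample wells; inactive = z-score above -3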;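 also: negative z-score means lost luminescence so less FERM oligomerization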
CYP2C9 inh – inhibitors of human CYP2C9; P11712; CYP2C9 Supersomes, luciferin-H conversion, luminescence; inhibition, % at 5 µM; hit rate 20% among 96,000; AID 777;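 active = blocking of liver enzyme CYP2C9 beyond about 50% at 5 µM, limit read from the data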
CYP2C19 activ – increases human CYP2C19 enzyme activity; 96,000 tested, under 10 active; activation factor at 5 µM; recombinant CYP2C19, luciferin-H EGE luminescence; hits give high values; 0 = fully inhibited enzyme, 1 = untreated enzyme;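 active = activation factor of at least 2 at 5 µM in the primary screen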;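 also: 0 = wells with 2.5 mM tranylcypromine and 1 = vehicle-only wells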
Starred values were filed as active, the others as inactive; nt = not tested or not shown. Only some compounds are listed: those with a hit (about 28% of all), similar ones and a draw of the others.

SMILES	CYP2C9 activ	CYP2C19 inh	PTK2B oligo ant	CYP2C9 inh	CYP2C19 activ
O=C(CN1CCCCCC1)Nc1cccc(Br)c1	1	41.2	-0.23	0.6	0.6
Cc1cc(C)c2nc(Cl)c(CN(Cc3ccco3)C(=O)Nc3ccccc3C)cc2c1	0.2	14.2	-0.87	75.4*	0.9
O=S(=O)(/N=C(/Nc1ccccn1)c1ccccc1)c1ccccc1	0.9	-0.8	-0.24	7.7	1
Cc1cccc(NCc2cc(Cl)ccc2O)n1	nt	nt	-1.58	nt	nt
O=C(O)C1C(c2ccccc2)C(C(=O)N2CCOCC2)C1c1ccccc1 (stereo not drawn)	1	-9.5	-0.26	3.5	1.1
CCn1cc(C(=O)Nc2ccc(C(=O)N3CCCC3)cc2)c(=O)c2ccc(C)nc21	1	6.8	nt	2.0	0.9
Cc1ccc(CN(c2ccc(C(=O)NCc3ccccn3)cc2)S(C)(=O)=O)cc1	0.8	31.6	-0.47	25.0	0.7
COc1ccccc1C(c1nnnn1CCc1ccccc1)N1CCN(c2ccccc2)CC1 (stereo not drawn)	0.7	31.4	-2.04	33.0	0.7
Cc1ccc(NC2=NCC(=O)N2Cc2ccc3c(c2)OCO3)cc1	0.1	88.3*	0.35	86.3*	0.1
Nc1c(Nc2ccccc2)c2ccccc2oc1=O	0.2	95.0*	1.09	79.6*	0.1
COc1cc(S(=O)(=O)Nc2ncccc2C)c(OC)cc1Cl	0.6	91.1*	0.36	44.1	0.1
O=C(Nc1ccc(Cl)c(Cl)c1)N(Cc1cccnc1)Cc1ccco1	0	99.0*	-2.81	99.6*	0
COc1ccc(C(C)=O)cc1COC(=O)Cc1n[nH]c(=O)c2ccccc12	0.6	41.6	-0.16	43.5	0.6
COc1cc(-c2noc(-c3cccs3)n2)cc(OC)c1OC	nt	nt	0.11	nt	nt
O=C(c1ccc2c(c1)OCO2)N1CCCc2ccccc21	1	83.4*	0.12	3.8	0.2
CCOC(=O)c1cc2occc2n1CC(=O)Nc1ccc(OC)cc1OC	0.6	37.3	0.08	37.3	0.6
Cc1ccc(S(=O)(=O)Cn2nnnc2C(C(C)C)N2CCc3ccccc3C2)cc1 (stereo not drawn)	0.7	32.1	-0.43	25.1	0.7
Cc1sc2ncnc(NCC(c3ccco3)N3CCCC3)c2c1C (stereo not drawn)	0.5	27.7	0.44	47.8	0.7
CCn1c(CSc2nc3ccccc3[nH]2)n[nH]c1=S	0.7	55.9*	0.3	34.7	0.4
COCCOC(=O)C1=C(N)OC2=C(C(=O)CCC2)C1c1cccnc1 (stereo not drawn)	1	60.9*	0.79	-2.1	0.4
CCc1ccc(N(CC(=O)NC)S(C)(=O)=O)cc1	1	14.2	-0.52	-1.9	0.9
CCOC(=O)C1=C(CSc2nc3ccccc3s2)NC(=O)NC1c1ccc(OC)cc1 (stereo not drawn)	0.5	59.8*	-2.15	46.2	0.4
O=C(Oc1ccc(Cl)c2cccnc12)c1ccco1	0.8	53.4*	-0.11	24.1	0.5
COc1ccc2oc(C)c(C(N)=O)c2c1	1.1	8.1	-0.33	-7.0	0.9
O=C(CN1CCC(Cc2ccccc2)CC1)NC(=O)NCc1ccco1	1	57.8*	-0.5	0.1	0.4
SMILES	CYP2C9 activ	CYP2C19 inh	PTK2B oligo ant	CYP2C9 inh	CYP2C19 activ
O=C(CNC(=O)c1ccco1)OCc1c(F)cccc1Cl	0.9	28.4	0.68	11.8	0.7
O=C1CCC(=O)N1c1ccc(CSc2nc3ccccc3[nH]2)cc1	0.4	64.4*	0.75	62.0*	0.4
COCCN(Cc1cc2cc(C)cc(C)c2nc1Cl)C(=O)Nc1ccccc1	0.3	39.1	-1.46	67.2*	0.6
O=C(Nc1nsc(-c2ccccc2)n1)c1cccs1	0.3	48.4	-0.98	74.8*	0.5
O=C(Nc1ccc(N2CCOCC2)c(Cl)c1)c1ccccc1F	1	0.1	-0.21	2.3	1
CN1CCN(C(=O)c2ccc(N(Cc3ccc(Cl)cc3)S(C)(=O)=O)cc2)CC1	0.8	24.1	-0.78	21.7	0.8
O=C(CCS(=O)(=O)c1ccc(Br)s1)NC1CCCC1	1.2	0.8	0.5	-21.5	1
COC(=O)c1nnn(CC(=O)Nc2cccc(Cl)c2C)c1C(=O)OC	0.6	89.5*	0.08	44.8	0.1
CC1(C)Cc2c(c(N3CCOCC3)nc3snc(Br)c23)CO1	0.3	9.6	-0.63	67.2*	0.9
CCOC(=O)n1c(=O)n(Cc2ccc(Cl)c(Cl)c2)c2ccccc21	0.5	51.3*	-1.15	53.3*	0.5
O=C(c1ccc(Cn2cc(Br)cn2)o1)N1N=C(C(F)F)CC1(O)C(F)F (stereo not drawn)	0.1	73.6*	1.05	93.4*	0.3
Cc1cccc(NS(=O)(=O)c2ccccc2)n1	1.1	-6.4	1.35	-8.4	1.1
Cc1ccc(C)c(N2C(=O)CN=C2Nc2ccccc2Cl)c1	0.6	45.0	1.08	43.8	0.6
O=c1c2ccccc2nnn1Cc1nnc(-c2ccccc2Br)o1	1.3	82.3*	-0.96	-25.4	0.2
O=S(=O)(NCCSc1ccc(Cl)cc1)c1ccc(F)cc1	0.4	37.4	0.06	56.7*	0.6
O=C1CCc2cc(S(=O)(=O)N3CCC(C(=O)NCc4ccccn4)CC3)ccc2N1	0.9	-2.1	nt	13.8	1
Cc1ccc(C)c(-n2c(Cc3cc(=O)[nH]c(=O)[nH]3)nnc2SCC(=O)NCC2CCCO2)c1 (stereo not drawn)	0.9	-10.3	0.17	9.0	1.1
c1cncc(-c2nc(NCC3COc4ccccc4O3)c3ccccc3n2)c1 (stereo not drawn)	0.1	49.1	-3.8*	87.6*	0.5
O=C(NCC1COc2ccccc2O1)C1CCCN(S(=O)(=O)c2cccc3cccnc23)C1 (stereo not drawn)	1.9	75.3*	nt	-93.4	0.2
CC(C)(C)n1nc2c(c1NC(=O)COc1ccc3ccccc3c1)CS(=O)C2 (stereo not drawn)	0.9	34.7	nt	10.5	0.7
CCOC(=O)c1sc(-c2ccc(F)cc2)cc1N	0.2	90.1*	0.1	83.0*	0.1
Cc1[nH]c2ccccc2c1C(O)CN1CCN(c2cccc(C(F)(F)F)c2)CC1 (stereo not drawn)	1.9	0.7	-0.07	-91.1	1
COc1cc(C(C)=O)ccc1OCC(=O)c1cc(C)n(C2CC2)c1C	1.3	58.0*	-0.4	-31.5	0.4
O=C(CCCCn1c(=O)c2ccccc2n(CC(=O)Nc2ccc(F)cc2)c1=O)NCc1ccco1	0.2	55.0*	-0.28	81.4*	0.4
CC1CCCN(c2nc3ccccc3nc2C(C#N)S(=O)(=O)c2cccs2)C1 (stereo not drawn)	0.3	3.1	0.54	74.7*	1
CCOC(=O)c1cccc(NC(=O)CCc2nc(-c3ccccc3F)no2)c1	0.8	7.3	2.44	16.9	0.9
CC1CCCN(C/C(O)=C(\C#N)c2nc3ccccc3[nH]2)C1 (stereo not drawn)	1	0.1	-0.15	-0.8	1
Cc1ccc(N(CC(=O)Nc2ccc(S(=O)(=O)N3CCOCC3)cc2)S(C)(=O)=O)cc1C	0	77.0*	-2.34	98.0*	0.2

Source: PubChem BioAssay
